From PubChem
EWS-Fli inh – blocks EWS/Fli oncoprotein-driven transcription; A673 NR0B1-luciferase reporter, viability-normalised; inhibition, % at 12.6 µM; actives 0.67% (n = 350,000); AID 651661;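 active means mean inhibition of at least 50% after viability correction, with every replicate also passing that limit; inconclusive means mean reaches 50% but only one of two replicates passes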;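 further: firefly luciferase signal divided by Alamar Blue viability fluorescence both relative to DMSO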
LGR2 antag – inhibitors of bursicon-induced Drosophila LGR2 receptor cAMP signaling. AID 720647. inhibition, % at 9.99 µM. actives 0.35% (n = 380,000). HEK293 LGR2, CRE-luciferase, bursicon-stimulated, 4 h;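 active means drop in luminescence signal, shown as inhibition above about 50% in the replicate tests, limit read from the data, passing the limit was not always enough; inconclusive means probably only some replicates passing the limit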;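 further: agonist challenge used bursicon conditioned medium at about half maximal strength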
TWEAK-Fn14 inh – TWEAK-Fn14 signaling inhibition; inhibition, % at 10 µM; TWEAK-stimulated Fn14 reporter cells, luciferase luminescence, 8 h; actives 2% (n = 360,000); in the data active means inhibition above about 50%
LMP1 NFkB inh – inhibitors of Epstein-Barr LMP1-induced NF-kappaB reporter; inhibition, % at 12.5 µM; actives 0.69% (n = 350,000); LMP1-induced NF-kappaB luciferase reporter cells, luminescence; in the data active means inhibition above about 41%; inconclusive means no clear call, values can overlap the other calls
PAX8 reporter – inhibitors of PAX8 transcriptional activity in RMG-I cells; RMG-I TPO-luciferase reporter, SteadyGlo, 24 h; inhibition, % at 12.6 µM; actives 1.2% (n = 360,000); AID 652154;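 active means mean replicate inhibition at least 60% with every replicate also reaching 60%; inconclusive means only one of the two criteria is met; inactive means mean below 60% and not all replicates reaching 60%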;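 further: luciferase light reporting Pax8 driven TPO promoter activity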
TROY signal inh – TROY signaling inhibition; Q293 LMP1-TROYcd NF-kB luciferase reporter, 4 h; inhibition, % at 10 µM; actives 0.98% (n = 360,000); AID 1347056;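 active means compounds whose plate-normalised and pattern-corrected inhibition of the luciferase reporter signal at the single screening dose is 50% or more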
A number is an active result; n = inactive; u = inconclusive; x = no result given; ! = repeats disagree. This is a sample that favours compounds with a hit; in the whole collection about 3.1% have one here.

SMILES	EWS-Fli inh	LGR2 antag	TWEAK-Fn14 inh	LMP1 NFkB inh	PAX8 reporter	TROY signal inh
CCCCCCOc1ccc(C(=O)NCCCn2ccnc2)cc1	n	x	n	n	n	n
COc1ccc2[nH]c3c(=O)n(CCCCC(=O)N4CCC(C(N)=O)CC4)c(=S)[nH]c3c2c1	n	n	n	65	x	n
CSc1ccc(Cl)c(C(=O)Nc2ccc(Cl)cn2)c1	n	n	n	n	n	n
COC1=CC(=O)c2c(ccc3ncnc(N)c23)C1=O	n	96	100	83	104	54
C[C@@H]1CN([C@@H](C)CO)C(=O)c2ccccc2-c2ccccc2CO[C@H]1CN(C)S(=O)(=O)c1ccsc1	n	n	x	x	n	x
CC(=O)N(c1ccc(Cl)cc1)c1cn(C(C)=O)c2ccccc12	n	n	n	n	n	n
COc1cc(/C=N/Nc2nc(C)cc(C)n2)ccc1OC(=O)c1ccco1	x	n	n	n	x	n
O=c1[nH]cnc2ncc(-c3ccc(O)cc3)nc12	n	n	n	n	69	n
COc1ccc(S(=O)(=O)N(C)C[C@H]2Oc3ccc(NC(=O)CCCN(C)C)cc3C(=O)N([C@@H](C)CO)C[C@@H]2C)cc1	n	n	x	x	n	x
COCC(=O)N1CC2(C1)CN(Cc1ccccc1Cl)[C@@H](CO)c1c2c2ccc(OC)cc2n1C	n	n	x	x	n	x
CCCNC(=O)Nc1ccc2c(c1)C(=O)N(C)C[C@H](OC)[C@@H](C)CN(Cc1ccccc1)[C@@H](C)CO2	n	n	x	x	x	x
COc1ccc(S(=O)(=O)Nc2ccc3c(c2)C(=O)N([C@@H](C)CO)C[C@@H](C)[C@@H](CN(C)S(=O)(=O)c2ccc(F)cc2)OCCCC[C@H](C)O3)cc1	n	n	x	x	n	x
CCOC(=O)c1c[nH]c(=O)c(Br)c1O	x	n	n	61	n	n
CCn1c2ccccc2c2cc(NC(=O)c3cc(OC)cc(OC)c3)ccc21	x	n	n	n	96	n
C[C@@H]1CN([C@H](C)CO)C(=O)c2cc(NS(=O)(=O)c3ccc(F)cc3)ccc2O[C@@H](C)CCCCO[C@H]1CN(C)C(=O)Nc1ccc(F)cc1	n	n	x	x	n	x
COc1ccc(CN(C)C[C@@H]2OCCCC[C@H](C)Oc3ccc(NC(=O)Nc4ccccc4)cc3C(=O)N([C@H](C)CO)C[C@@H]2C)cc1	n	n	x	x	n	x
Cc1ccc(C(=O)Nc2nc(-c3ccccn3)cs2)cc1S(=O)(=O)N1CCOCC1	n	n	n	n	82	n
O=C(CCl)Nc1cc2[nH]c(=O)[nH]c2cc1Br	u	n	n	n	91.4	n
CC1=NN(c2ccc(Cl)cc2)C(=O)C1C(c1cccc(O)c1)c1c(C)[nH]n(-c2ccc(Cl)cc2)c1=O (stereo unspecified)	x	x	50	n	x	n
OCCNC(=S)NCCc1ccccc1	x	n	n	n	n	n
CS(=O)(=O)N1CCc2cc(-c3csc(NC(=O)Cc4ccccc4)n3)ccc21	x	n	58	n	x	n
CCN(CC)C(=O)C1CCCN(c2ncnc3c2cnn3-c2ccc(Cl)cc2)C1 (stereo unspecified)	n	n	70.6	n	n	63.0
CC1=NN(c2ccc(F)cc2)C(=O)C1C(c1cccc(O)c1)c1c(C)[nH]n(-c2ccc(F)cc2)c1=O (stereo unspecified)	x	x	n	n	x	n
C[C@@H]1CCCCO[C@H](CN(C)Cc2ccc(C(F)(F)F)cc2)[C@@H](C)CN([C@@H](C)CO)C(=O)c2cc(NC(=O)c3ccccc3)ccc2O1	n	n	x	x	91	x
COCC(=O)N(C)C[C@H]1Oc2ncc(C#Cc3ccc(OC)cc3)cc2C(=O)N([C@H](C)CO)C[C@H]1C	n	n	x	x	x	x
SMILES	EWS-Fli inh	LGR2 antag	TWEAK-Fn14 inh	LMP1 NFkB inh	PAX8 reporter	TROY signal inh
Cc1cc(C)nc(/N=C(\N)Nc2cccc(OCc3ccccc3)c2)n1	53	n	n	n	n	n
COc1ccc(N2CCN(C(=O)CC(C)S(=O)(=O)c3ccc4c(c3)NC(=O)CO4)CC2)cc1 (stereo unspecified)	n	n	n	n	n	n
Fc1ccc(N2CCN(c3ncnc4c3nnn4Cc3ccccc3Cl)CC2)cc1	x	x	65	n	x	n
O=C(N/N=C/c1ccc(OCC(=O)N2CCOCC2)cc1)c1ccccc1Cl	n	n	n	n	n	n
COc1ccc(S(=O)(=O)N(C)C[C@H]2Oc3ccc(NC(=O)Cc4ccccc4)cc3CC(=O)N([C@@H](C)CO)C[C@H]2C)cc1	n	n	x	x	n	x
COc1cc(-c2cc(NC=O)c3ncc(-c4ccccc4)n3c2)cc(OC)c1OC	n	n	n	x	n	n
O=C(O)c1ccc(Nc2nc3c(s2)CCCC3)cc1	67	u	91	n	67	n
O=C(C=P(c1ccccc1)(c1ccccc1)c1ccccc1)c1ccccc1-c1ccccc1C(=O)C=P(c1ccccc1)(c1ccccc1)c1ccccc1	n	n	n	n	114.3	n
C[C@@H]1CCCCO[C@@H](CN(C)S(=O)(=O)c2cccs2)[C@H](C)CN([C@H](C)CO)C(=O)c2cc(NC(=O)Nc3ccc(C(F)(F)F)cc3)ccc2O1	n	n	x	x	80	x
Cc1nnc(SCc2cnc(-c3ccc(C(C)C)cc3)s2)n1C	x	x	n	43	x	n
CCCn1c(=S)[nH]c2cc(C(=O)N3CCN(C(=O)OCC)CC3)ccc2c1=O	x	n	n	n	n	n
COC(=O)C[C@H]1CC[C@@H]2[C@H](COc3ccc(NC(=O)c4ccccc4F)cc3C(=O)N2C)O1	n	n	x	x	n	x
C[C@@H]1CCCCO[C@H](CN(C)Cc2ccc(C(F)(F)F)cc2)[C@H](C)CN([C@@H](C)CO)C(=O)c2cc(NC(=O)CCCN(C)C)ccc2O1	n	n	x	x	x	x
CC(=O)Nc1ccc(NC(=O)C(F)(F)F)cc1	x	x	n	n	n	n
Cc1cc(C)c(O)c(-c2n[nH]c3c2C(c2cccc(O)c2)N(Cc2ccco2)C3=O)c1 (stereo unspecified)	n	n	n	n	n	60.1
C[C@@H]1CN([C@@H](C)CO)C(=O)c2cc(NC(=O)CCCN(C)C)ccc2O[C@@H](C)CCCCO[C@H]1CN(C)C(=O)CCCN(C)C	n	n	x	x	n	x
COC(=O)CCn1c(C)cc(C(=O)COc2ccccc2C(N)=O)c1C	n	n	52.8	n	n	n
COc1ccccc1CNC(=O)C[C@H]1C[C@@H]2c3cc(NC(=O)c4cccnc4)ccc3O[C@@H]2[C@@H](CO)O1	n	n	x	x	n	x
FC(F)(F)c1ccccc1-n1c(-c2ccco2)n[nH]c1=S	n	n	88	n	n	n
